Assay results taken from PubChem BioAssay (NCI).
Compounds without any hit were thinned out: in the full panel of roughly 83,000, 20% have a hit.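 Compound tested at a single concentration for 48 hours in 96-well plates; a percent growth value below 10 was scored as active.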 A number with no mark means an inactive call. The source made the active and inactive calls.

Experiments:
Experiment in all cases: NCI-60 one-dose screen, 48 h (100 = growth as untreated, 0 = no growth, -100 = all killed)
Conditions in all cases: 10 µM unless noted
T-47D breast = system: T-47D breast
BT-549 breast = system: BT-549 breast
MDA-MB-435 melanoma = system: MDA-MB-435 melanoma
SW-620 colon = system: SW-620 colon
MCF7 breast = system: MCF7 breast
HCT-116 colon = system: HCT-116 colon
HCC-2998 colon = system: HCC-2998 colon
KM12 colon = system: KM12 colon

## Clc1ccc2c(N/N=C/c3c[nH]c4ccccc34)ccnc2c1
T-47D breast
  growth: -54.5% (active)
BT-549 breast
  growth: -89.1% (active)
MDA-MB-435 melanoma
  growth: -92.9% (active)
SW-620 colon
  growth: -74.8% (active)
MCF7 breast
  growth: -72% (active)
HCT-116 colon
  growth: -91.9% (active)
HCC-2998 colon
  growth: -92.3% (active)
KM12 colon
  growth: -77.2% (active)

## C/C(=N\NC(=O)/C=C/CC(=O)O)c1nnn(-c2ccc([N+](=O)[O-])cc2)c1C
T-47D breast
  growth: 98.9%
BT-549 breast
  growth: 103%
MDA-MB-435 melanoma
  growth: 103%
SW-620 colon
  growth: 100%
MCF7 breast
  growth: 97.8%
HCT-116 colon
  growth: 97.9%
HCC-2998 colon
  growth: 105%
KM12 colon
  growth: 97.2%

## O=C(CCCCCCNC(=O)C(O)(O)C(F)(F)F)Nc1nc2ccccc2s1
T-47D breast
  growth: 12.1%
BT-549 breast
  growth: 13%
MDA-MB-435 melanoma
  growth: 4.88% (active)
SW-620 colon
  growth: 4.75% (active)
MCF7 breast
  growth: 9.8% (active)
HCT-116 colon
  growth: 2.81% (active)
HCC-2998 colon
  growth: -39.8% (active)
KM12 colon
  growth: 7.52% (active)

## COc1cc(/C=C2/C(=O)Nc3ccc(Cl)cc32)ccc1OCc1ccc(Cl)cc1
T-47D breast
  growth: 80.5%
BT-549 breast
  growth: 101%
MDA-MB-435 melanoma
  growth: 91.3%
SW-620 colon
  growth: 59.7%
MCF7 breast
  growth: 49%
HCT-116 colon
  growth: 47.9%
HCC-2998 colon
  growth: 107%
KM12 colon
  growth: 100%

## O=C(CCCCCC/C=C\c1csc(Br)n1)NO
T-47D breast
  growth: 76.3%
BT-549 breast
  growth: 103%
MDA-MB-435 melanoma
  growth: 84.4%
SW-620 colon
  growth: 78.2%
MCF7 breast
  growth: 73.1%
HCT-116 colon
  growth: 52.5%
HCC-2998 colon
  growth: 98.5%
KM12 colon
  growth: 91.7%

## COc1ccc(/C=N/NC(=O)CSc2nc(-c3cnccn3)cc(-c3cccs3)c2C#N)cc1
T-47D breast
  growth: 68.7%
BT-549 breast
  growth: 49.2%
MDA-MB-435 melanoma
  growth: 81.6%
SW-620 colon
  growth: 93%
MCF7 breast
  growth: 76.8%
HCT-116 colon
  growth: 22.4%
HCC-2998 colon
  growth: 79.1%
KM12 colon
  growth: 64.7%

## C#Cc1nc(/C=C/CCCCCCC(=O)NO)cs1
T-47D breast
  growth: 51.6%
BT-549 breast
  growth: 88.9%
MDA-MB-435 melanoma
  growth: 55.3%
SW-620 colon
  growth: 29.3%
MCF7 breast
  growth: 48%
HCT-116 colon
  growth: 20%
HCC-2998 colon
  growth: 108%
KM12 colon
  growth: 74.7%

## COc1ccc2sc(NC(=O)CCCCCCNC(=O)C(O)(O)C(F)(F)F)nc2c1
T-47D breast
  growth: 8.02% (active)
BT-549 breast
  growth: 7.95% (active)
MDA-MB-435 melanoma
  growth: 1.37% (active)
SW-620 colon
  growth: 5.18% (active)
MCF7 breast
  growth: 9.01% (active)
HCT-116 colon
  growth: 0.844% (active)
HCC-2998 colon
  growth: -45.9% (active)
KM12 colon
  growth: -15.1% (active)

## CC(C)Sc1nc(-c2ccccc2)c(C#N)c(N2CCOCC2)n1
T-47D breast
  growth: 68.5%
BT-549 breast
  growth: 111%
MDA-MB-435 melanoma
  growth: 88%
SW-620 colon
  growth: 74.2%
MCF7 breast
  growth: 72.8%
HCT-116 colon
  growth: 43.5%
HCC-2998 colon
  growth: 69.5%
KM12 colon
  growth: 88.3%

## C#Cc1nc(/C=C/C(=O)NO)cs1
T-47D breast
  growth: 67.9%
BT-549 breast
  growth: 101%
MDA-MB-435 melanoma
  growth: 61.1%
SW-620 colon
  growth: 45.8%
MCF7 breast
  growth: 62.6%
HCT-116 colon
  growth: 23.8%
HCC-2998 colon
  growth: 111%
KM12 colon
  growth: 56.3%

## NC1C2CCC1CN(c1cnc(C(=O)Nc3cc(F)cc4cccnc34)cn1)C2 (stereo not given)
T-47D breast
  growth: 34.2%
BT-549 breast
  growth: 94.7%
MDA-MB-435 melanoma
  growth: 75.5%
SW-620 colon
  growth: 25%
MCF7 breast
  growth: 3.24% (active)
HCT-116 colon
  growth: 15.8%
HCC-2998 colon
  growth: 79.3%
KM12 colon
  growth: 77.1%

## Nc1nc(=O)n([C@H]2C[C@H](O)[C@@H](CO)O2)cc1C=O
T-47D breast
  growth: 113%
BT-549 breast
  growth: 116%
MDA-MB-435 melanoma
  growth: 110%
SW-620 colon
  growth: 107%
MCF7 breast
  growth: 96.1%
HCT-116 colon
  growth: 91.3%
HCC-2998 colon
  growth: 87.7%
KM12 colon
  growth: 103%

## O=S(=O)(Oc1ccc(-c2cn3ccoc3n2)cc1)c1cccc(C(F)(F)F)c1
T-47D breast
  growth: 85.5%
BT-549 breast
  growth: 98.8%
MDA-MB-435 melanoma
  growth: 101%
SW-620 colon
  growth: 103%
MCF7 breast
  growth: 89.5%
HCT-116 colon
  growth: 102%
HCC-2998 colon
  growth: 99.8%
KM12 colon
  growth: 95.7%

## O=C(/C=C/C=C/c1csc(Br)n1)NO
T-47D breast
  growth: 103%
BT-549 breast
  growth: 98.4%
MDA-MB-435 melanoma
  growth: 92.6%
SW-620 colon
  growth: 103%
MCF7 breast
  growth: 84.2%
HCT-116 colon
  growth: 95.8%
HCC-2998 colon
  growth: 107%
KM12 colon
  growth: 93.4%

## CN1CCN(c2ccc(Nc3nc(NCCCNS(=O)(=O)c4ccccc4)c4sccc4n3)cc2)CC1
T-47D breast
  growth: 36.8%
BT-549 breast
  growth: 62.1%
MDA-MB-435 melanoma
  growth: 50.6%
SW-620 colon
  growth: 52.5%
MCF7 breast
  growth: 35.5%
HCT-116 colon
  growth: 16.7%
HCC-2998 colon
  growth: 60.4%
KM12 colon
  growth: 73.3%

## Cc1ccc(NC(=O)Nc2nc3ccc([N+](=O)[O-])cc3s2)cc1
T-47D breast
  growth: -22.3% (active)
BT-549 breast
  growth: -9.82% (active)
MDA-MB-435 melanoma
  growth: -7.46% (active)
SW-620 colon
  growth: 8.56% (active)
MCF7 breast
  growth: 2.35% (active)
HCT-116 colon
  growth: 1.1% (active)
HCC-2998 colon
  growth: 6.19% (active)
KM12 colon
  growth: -3.91% (active)

## CC(C)(C)OC(=O)Nc1ccc(-c2cccc(Oc3ccc4nnc(Cl)n4n3)c2)cc1
T-47D breast
  growth: 59.3%
BT-549 breast
  growth: 58.8%
MDA-MB-435 melanoma
  growth: 83.7%
SW-620 colon
  growth: 97.3%
MCF7 breast
  growth: 74.8%
HCT-116 colon
  growth: 43.9%
HCC-2998 colon
  growth: 109%
KM12 colon
  growth: 88.2%

## COc1ccc([C@@H]2C(=O)N(c3cc(OC)c(OC)c(OC)c3)[C@H]2c2ccc(OC)c(O)c2)cc1
T-47D breast
  growth: 94.9%
BT-549 breast
  growth: -30.1% (active)
MDA-MB-435 melanoma
  growth: -15.4% (active)
SW-620 colon
  growth: 24.2%
MCF7 breast
  growth: 10.6%
HCT-116 colon
  growth: 6.47% (active)
HCC-2998 colon
  growth: 17%
KM12 colon
  growth: 10.7%

## COc1ccc(-c2cc(-c3ccc(N(C)C)cc3)n3c(n2)nc2ccccc23)cc1
T-47D breast
  growth: 2.27% (active)
BT-549 breast
  growth: 40.1%
MDA-MB-435 melanoma
  growth: 74.3%
SW-620 colon
  growth: 76.9%
HCT-116 colon
  growth: 15.8%
HCC-2998 colon
  growth: 84.2%
KM12 colon
  growth: 62.3%

## C#C[C@]1(O)CC[C@H]2[C@@H]3CC=C4c5sc(Nc6cccc(F)c6)nc5CC[C@]4(C)[C@H]3CC[C@@]21C
T-47D breast
  growth: 29.9%
BT-549 breast
  growth: 19.4%
MDA-MB-435 melanoma
  growth: 29.9%
SW-620 colon
  growth: 8.9% (active)
HCT-116 colon
  growth: 2.09% (active)
HCC-2998 colon
  growth: 42%
KM12 colon
  growth: 13.7%

## CC(C)NC(=O)c1cc(-c2ccc(NC(=O)Nc3ccc(F)c(C(F)(F)F)c3)cc2)nc2cccnc12
T-47D breast
  growth: 80.3%
BT-549 breast
  growth: 100%
MDA-MB-435 melanoma
  growth: 91.3%
SW-620 colon
  growth: 106%
HCT-116 colon
  growth: 81.9%
HCC-2998 colon
  growth: 115%
KM12 colon
  growth: 89.6%

## O=C(/C=C/c1cccc(F)c1)c1cccc(OCCCOc2cccc(C(=O)/C=C/c3cccc(F)c3)c2)c1
T-47D breast
  growth: 69.8%
BT-549 breast
  growth: 72.1%
MDA-MB-435 melanoma
  growth: 99.8%
SW-620 colon
  growth: 14.3%
HCT-116 colon
  growth: -80.3% (active)
HCC-2998 colon
  growth: 44.2%
KM12 colon
  growth: 32.6%

## O=S(=O)(NCCCNc1nccc(-c2[nH]c(-c3ccccc3)nc2-c2ccc(F)c(O)c2)n1)c1ccccc1
T-47D breast
  growth: 90.1%
BT-549 breast
  growth: 112%
MDA-MB-435 melanoma
  growth: 51%
SW-620 colon
  growth: 133%
MCF7 breast
  growth: 94.9%
HCT-116 colon
  growth: 77.9%
HCC-2998 colon
  growth: 126%
KM12 colon
  growth: 98.8%

## NC(=O)c1ncn2c(=O)n(CCF)nnc12
T-47D breast
  growth: 88.8%
BT-549 breast
  growth: 110%
MDA-MB-435 melanoma
  growth: 82.4%
SW-620 colon
  growth: 40.4%
HCT-116 colon
  growth: 47.4%
HCC-2998 colon
  growth: 56.4%
KM12 colon
  growth: 83.5%

## O=[N+]([O-])c1ccc(NC(=S)NNC(=S)Nc2ccc(F)cc2)cc1
T-47D breast
  growth: 74.1%
BT-549 breast
  growth: 97.1%
MDA-MB-435 melanoma
  growth: 91%
SW-620 colon
  growth: 91.5%
HCT-116 colon
  growth: 83.7%
HCC-2998 colon
  growth: 85.5%
KM12 colon
  growth: 80.4%

## Cn1cc(C2=C(c3coc4cc(Br)ccc34)C(=O)NC2=O)c2ccccc21
T-47D breast
  growth: 70%
BT-549 breast
  growth: 82.6%
MDA-MB-435 melanoma
  growth: 8.23% (active)
SW-620 colon
  growth: 42.1%
HCT-116 colon
  growth: 57.4%
HCC-2998 colon
  growth: 104%
KM12 colon
  growth: 80.5%

## O=c1[nH][nH]c(-c2ccc(F)cc2)c1-c1nc2ccccc2s1
T-47D breast
  growth: 87.7%
BT-549 breast
  growth: 98.8%
MDA-MB-435 melanoma
  growth: 104%
SW-620 colon
  growth: 105%
HCT-116 colon
  growth: 93.2%
HCC-2998 colon
  growth: 107%
KM12 colon
  growth: 105%

## CCCCCCNC(=O)Oc1ccc(/C(=C(/C)c2ccc(Cl)cc2)c2ccc(OCCN3CCCCCC3)cc2)cc1
T-47D breast
  growth: 48.2%
BT-549 breast
  growth: 101%
MDA-MB-435 melanoma
  growth: 70%
SW-620 colon
  growth: 22.4%
HCT-116 colon
  growth: 30.9%
HCC-2998 colon
  growth: 90.7%
KM12 colon
  growth: 58.9%
